Compound activity: PubChem BioAssay, National Center for Advancing Translational Sciences (NCATS)
Hits are enriched below; roughly 0.97% of the tested compounds scored in any of these assays.
MmCpn inh = M. maripaludis TRiC chaperonin inhibition | purified Mm-Cpn ATPase, ADP Transcreener TR-FRET | Potency, µM (top dose mostly 76.9 µM), for the others: at the top dose activity, negative = inhibition, usual class: inhibitors | 0.031% of 330,000 active | AID 504842; further: potency means the concentration at half of the fitted maximal effect; on the % scale 0 is the no-effect control and ±100 the full control effect; nearly all actives have a fitted effect of over 80% in size
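Compound-treated chaperonin, 25 nM final, turns over 10 uM ATP at 37°C for 30 min following a 10 min preincubation; ADP generated competes with ADP-d2 for Eu-cryptate antibody, lowering FRET.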
uPA generation = blocks generation of uPA at the cell surface; 0.31% of 330,000 active; cell surface uPA generation assay, qHTS; Potency, µM (series often up to 38.3 µM), without a hit: at the top dose activity change, negative = inhibition, usual class: inhibitors; active means well fitted inhibition curve with a large enough effect; inconclusive means small, poorly fitted or top-dose-only effect; inactive means no such curve, though single readings can be large or run the other way; tested in mouse RAW 264.7 cells; further: potency means the concentration at half of the fitted maximal effect; on the % scale 0 is the no-effect control and ±100 the full control effect; nearly all actives have a fitted effect of over 55% in size
MBNL1-CUG inh = MBNL1-poly(CUG) RNA binding inhibition | TR-FRET MBNL1-His/biotin-(CUG)12 binding, 665/545 ratio | AID 2675 | Potency, µM (top dose mostly 57.5 µM), for the others: at the highest dose activity change, negative = inhibition, hits mostly inhibitors | 0.036% of 280,000 active | Q9NR56; active means well fitted inhibition curve with a large enough effect in the signal ratio, with a control signal flat, not every such curve was filed as active; inconclusive means small, poorly fitted or top-dose-only effect, or effect the other way, or a change in a side signal; inactive means no such curve, though single readings can be large or run the other way; the % refers to the signal ratio; further: potency means the concentration at half of the fitted maximal effect; on the % scale 0 is the no-effect control and ±100 the full control effect
Target sequence (Q9NR56 whole entry, looked up): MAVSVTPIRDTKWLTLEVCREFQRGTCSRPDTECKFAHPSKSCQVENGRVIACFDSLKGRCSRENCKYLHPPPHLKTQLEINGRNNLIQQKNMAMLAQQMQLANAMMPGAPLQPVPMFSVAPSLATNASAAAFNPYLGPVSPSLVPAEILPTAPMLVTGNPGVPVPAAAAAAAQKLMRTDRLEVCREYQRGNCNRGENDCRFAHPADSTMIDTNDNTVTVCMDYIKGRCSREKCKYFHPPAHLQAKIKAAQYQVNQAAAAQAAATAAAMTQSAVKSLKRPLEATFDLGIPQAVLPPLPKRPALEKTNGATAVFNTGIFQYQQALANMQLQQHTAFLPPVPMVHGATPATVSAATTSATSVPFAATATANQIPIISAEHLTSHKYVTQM
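TR-FRET readout: Ex 340 nm, 665/545 nm emission ratio, normalized to buffer-only (basal) and MBNL1-(CUG)12 controls. Complex of MBNL1-His with Biotin-(CUG)12, compounds 92 nM–58 uM, incubated 60 min at room temperature.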
Epigenetic derep = epigenetic control regulation, reporter derepression | murine LDR cells, GFP reporter derepression, 30 h | 0.2% of 280,000 active | Potency, µM (top dose mostly 53.9 µM), for inactives: top-dose GFP activation, actives largely listed as activators | AID 1865; further: potency means the concentration at half of the fitted maximal effect; % of control where 0% means no effect; nearly all actives have a fitted effect of over 60% in size
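Derepression of a silenced CMV-GFP reporter in murine LDR cells is scored by enumerating GFP-positive cells with a laser-scanning microplate cytometer after 30 hours of treatment at 37 C.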
CCT chaperon mod = changes cytosolic chaperonin activity. AID 651819. 0.3% of 360,000 active. purified chaperonin ATPase assay, HTRF ADP detection, 30 min. activity change, % (concentration not given with the values), hits read low; in the data active means activity change below about -30%; further: on the % scale 0 is the no-effect control and ±100 the full control effect
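TRiC at 40 or 20 nM final (batch-dependent) in 30 mM Tris pH 7.4, 100 mM KCl, 5 mM MgCl2, 1 mM DTT, with compound at single 76 uM and 10 uM ATP, 30 min at 37 deg C. ADP detected by HTRF Transcreener, 665/615 ratio.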
Akt phos inh = inhibitors of Akt phosphorylation; Neuro2A IGF-stimulated pAkt S473 HTRF, 20 min; active compounds read low; activity change, % for hits at 50 µM; 0.32% of 360,000 active; in the data active means activity change below about -80%; inconclusive means mostly about -51% to -80%; further: on the % scale 0 is the no-effect control and ±100 the full control effect
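Neuro2A cells in DMEM with 0.5% FBS, overnight at 37 deg C, given compound at single 50 µM final, then IGF (6 nM final) for 20 min at 37 deg C. Lysed; phospho-Akt Ser473 by HTRF after 24 h, 665/615 ratio.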
Numbers without * were called inactive. Unless noted, the call rests on the fitted dose curve; in most records, active means well fitted curve in the direction sought with a large enough effect; inconclusive means small, poorly fitted or top-dose-only effect, or another doubt; inactive means no such curve, though single readings can be large; an effect the other way counts as inactive or inconclusive.

Screening COc1cccc(OCCCn2c(-c3ccc(Cl)cc3)nc3ccccc3c2=O)c1 returned Epigenetic derep -4%.
`CCN(CC)C(=O)CSc1nc(C)cc(-c2cccs2)c1C#N` gave MmCpn inh 1%, uPA generation 10%, MBNL1-CUG inh 47%, Epigenetic derep 4%, CCT chaperon mod -34* and Akt phos inh inactive.
For COC(=O)C1=C(C)N(c2cccc(Cl)c2)C(=O)C1 the results were MmCpn inh 1%, uPA generation -8%, MBNL1-CUG inh -6%, Epigenetic derep 1%, CCT chaperon mod 0 and Akt phos inh -118%*.
`C[C@]12c3[nH]c4ccccc4c3CCN1C(=O)C(CC(=O)NCc1ccco1)C[C@@H]2C(=O)N1CCOCC1` (stereo not given in full) gave MmCpn inh 2%, uPA generation inconclusive, CCT chaperon mod 1 and Akt phos inh inactive.
`COc1cccc(Cn2ncc3c4sc(B(O)O)cc4n(C)c3c2=O)c1` gave MmCpn inh -2%.
For Cc1cc(/C=C2\SC(=S)NC2=O)c(C)n1-c1ccc(O)cc1 the results were MmCpn inh 1%, uPA generation -13%, MBNL1-CUG inh 15%, Epigenetic derep 6%, CCT chaperon mod -3 and Akt phos inh inactive.
O=S(=O)(NNc1ccc(Cl)nn1)c1ccc(F)cc1 was read as MmCpn inh 1%, uPA generation 6%, MBNL1-CUG inh 6%, Epigenetic derep 3%, CCT chaperon mod -69* and Akt phos inh inactive.
Cc1csc2nc(O)c(C(=O)NC3CCCCC3)c(=O)n12 was read as MmCpn inh -1%, uPA generation -8%, CCT chaperon mod -1 and Akt phos inh inactive.
CCOC(=O)c1ccccc1NC(=O)COC(=O)C(CC)Oc1ccccc1 (stereo not given) was read as CCT chaperon mod 2 and Akt phos inh inactive.
`c1ccc(-c2cn3c(n2)-c2ccccc2C3)cc1` gave MmCpn inh -1%, uPA generation 6.3µM*, MBNL1-CUG inh -7%, Epigenetic derep 2%, CCT chaperon mod -1 and Akt phos inh inactive.
O=C(CC1C(=O)NCCN1C/C=C/c1ccccc1)NCCc1ccncc1 (stereo not given) was read as MmCpn inh 1%, uPA generation -1%, MBNL1-CUG inh -2%, Epigenetic derep 6%, CCT chaperon mod -33* and Akt phos inh inactive.
For Cc1cccc(C(=O)N[C@H](C(=O)Nc2nc3ccccc3[nH]2)C(C)C)c1 the results were MmCpn inh -4%, uPA generation 2.8µM*, MBNL1-CUG inh -11%, Epigenetic derep 6%, CCT chaperon mod 0 and Akt phos inh inactive.
O=C(CC1C(=O)NCCN1Cc1cccc(F)c1)NC1CCCCCC1 (stereo not given) was read as MmCpn inh -4%, uPA generation 4%, MBNL1-CUG inh 2%, CCT chaperon mod -1 and Akt phos inh inactive.
COc1ccccc1-c1cc(NC(C)=O)c2ncc(-c3ccccc3)n2c1 was read as CCT chaperon mod -6 and Akt phos inh inactive.
For Cc1cnc(C(=O)Nc2cccc3cccnc23)cn1 the results were MmCpn inh 2%, uPA generation -11%, MBNL1-CUG inh 0%, Epigenetic derep 13%, CCT chaperon mod 0 and Akt phos inh -109%*.
Screening COc1cc(C)nc(NC(=O)NC(=O)c2ccc(C(F)(F)F)cc2)n1 returned MmCpn inh 1%, uPA generation 5%, MBNL1-CUG inh -4%, CCT chaperon mod 2 and Akt phos inh inactive.
For COc1cc2sc(-c3ccc(S(C)(=O)=O)cc3)c(C(=O)NCc3ccc(C)o3)c2cc1OC the results were MmCpn inh 50µM*, uPA generation -9%, CCT chaperon mod 0 and Akt phos inh inactive.
`COC(C/C=C/C(=O)[C@H](C)OCc1ccccc1)OC` gave uPA generation 11µM*, CCT chaperon mod -2 and Akt phos inh inactive.
`CCN(CC)S(=O)(=O)c1ccc2c(c1)c(=O)c(C(=O)N1CCN(c3cc(Cl)ccc3C)CC1)cn2C` gave Epigenetic derep -1%.
`CCCCCCc1nnc(NC(=O)c2ccco2)s1` gave MmCpn inh 2%, uPA generation -3%, MBNL1-CUG inh -8%, CCT chaperon mod -1 and Akt phos inh inactive.
`O=C(NCc1cccnc1)c1cc(-c2ccccc2)on1` gave MmCpn inh 2%, uPA generation -21%, MBNL1-CUG inh 0%, Epigenetic derep 0%, CCT chaperon mod -2 and Akt phos inh inactive.
Screening O=C1C2C(c3ccccc3)C=CC(c3ccccc3)C2C(=O)N1CCCO (stereo not given) returned MmCpn inh -1%, uPA generation -3%, MBNL1-CUG inh -1%, Epigenetic derep 0%, CCT chaperon mod 1 and Akt phos inh -102%*.
For COc1cccc(C(=O)Nc2nnc(SCC(=O)Nc3ccc(NC(C)=O)cc3)s2)c1 the results were MmCpn inh -10%, uPA generation 2µM*, MBNL1-CUG inh 5%, CCT chaperon mod 1 and Akt phos inh inactive.
O=C(CN1CCC2(CC1)OCCO2)c1c[nH]c2ccccc12 was read as MmCpn inh -1%, uPA generation -8%, MBNL1-CUG inh 3%, Epigenetic derep 0%, CCT chaperon mod -2 and Akt phos inh -122%*.
`CCS(=O)(=O)c1ccc(-c2csc(-c3ccccc3Cl)n2)c(Cl)c1Cl` gave MmCpn inh -4%, uPA generation -2%, MBNL1-CUG inh 2%, Epigenetic derep -5%, CCT chaperon mod -4 and Akt phos inh -128%*.
For O=C(Nn1cnnc1)c1cc2cc(Br)ccc2oc1=O the results were MmCpn inh 2%, MBNL1-CUG inh inconclusive, Epigenetic derep 1%, CCT chaperon mod 1 and Akt phos inh -93%*.
For O=[N+]([O-])c1cccc(/C=N/Nc2nccnc2Cl)c1 the results were MmCpn inh 1%, MBNL1-CUG inh inconclusive, Epigenetic derep -1%, CCT chaperon mod -4 and Akt phos inh -83%*.
CCCc1c(C(=O)OCC)sc(N)c1C#N was read as MmCpn inh -13%, uPA generation -10%, MBNL1-CUG inh inconclusive, Epigenetic derep -1%, CCT chaperon mod 0 and Akt phos inh inactive.
